Assay outcomes: PubChem BioAssay, National Center for Advancing Translational Sciences (NCATS)
This is a sample that favours compounds with a hit; in the whole collection about 19% have one here.
HT1080 IDH1KD tx – toxicity to HT-1080 IDH1 knockdown cells (counter line) | HT-1080 IDH1 knockdown viability, ATP luminescence, 48 h | Potency, µM (series often up to 46.1 µM), for inactives: top-dose activity, negative = toxicity, most hits filed as cytotoxic | hit rate 2% among 360,000 | AID 686971;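 note: potency is the fitted concentration of half-maximal effect; 0% = DMSO wells and -100% = cell-free medium wells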
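After a 2 h attachment period, IDH1KD HT-1080 cells took pin-transferred compound for 48 h at 37 °C; ATP-based luminescence after 10 min room-temperature reagent incubation reported viability.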
TDP1 cell CPT – DT40-hTDP1 cell growth loss with CPT | chicken DT40 Tdp1-/-;hTDP1 cells + 20 nM CPT, ATP luminescence, 48 h | Potency, µM (doses to about 46.2 µM), for the others: at the top dose activity change, negative = growth inhibition, hits mostly inhibitors | hit rate 12% among 420,000; note: potency is the fitted concentration of half-maximal effect; nearly all actives have a fitted effect of over 55% in size
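Chicken DT40 Tdp1-/- cells complemented with human TDP1, 400 cells/well, exposed to compounds plus 20 nM camptothecin for at least 48 h at 37 C; viability read as ATP content by CellTiter-Glo luminescence.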
IL1B secr inh – inhibitors of inflammasome signaling (IL-1 beta secretion). THP-1 LPS/ATP IL-1B secretion, AlphaLISA, 16 h; stronger effect = lower value. activity change, % at 57.5 µM. hit rate 4.7% among 360,000. AID 743279; in the data active = activity change below about -50%; inconclusive = mostly about -30% to -49%
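Secreted IL-1B measured by AlphaLISA bead assay after 16 h compound exposure of THP-1 cells; compounds (final up to 57.5 uM) added 1 h before LPS (250 ng/mL) and ATP (1.25 mM) stimulation; lower signal means less secretion.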
TDP1 cell noCPT – qHTS for Inhibitors of human tyrosyl-DNA phosphodiesterase 1 (TDP1): qHTS in cells in absence of CPT. AID 686978, 2013. Potency, µM (highest dose often 46.2 µM), without a hit: at the highest dose activity change, negative = growth inhibition, usual class: inhibitors. hit rate 15% among 420,000. DT40 Tdp1-/- hTDP1 cells, no CPT, ATP luminescence, 48 h; note: potency is the fitted concentration of half-maximal effect; nearly all actives have a fitted effect of over 55% in size
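Stably hTDP1-transfected Tdp1-null chicken DT40 cells were treated with library compounds minus camptothecin and grown for at least 48 hr at 37 °C, after which cellular ATP was quantified by luminescence.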
HT1080NT lethal – kills 2HG-producing HT-1080-NT fibrosarcoma cells; HT-1080-NT fibrosarcoma viability, CellTiter-Glo ATP luminescence, 48 h; Potency, µM (titrated, usually from 46.1 µM), for the others: at the highest dose activity, negative = less viability, most hits filed as cytotoxic; hit rate 1.6% among 360,000; AID 686970;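 note: NT is the 2HG producing partner of a matched IDH1 knockdown line; potency is the fitted concentration of half-maximal effect; 0% = DMSO-treated cells and -100% = media-only wells without cells; nearly all actives have a fitted effect of over 55% in size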
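Toxicity toward the 2HG-producing NT line was scored as %Activity, normalised to DMSO and no-cell wells, from CellTiter-Glo luminescence after 48 hours' treatment.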
Starred values were filed as active, the others as inactive; ? = inconclusive; nt = no result given; [ ] = remark or other dose. Unless noted, calls come from the whole dose curve; as a rule, active = well fitted curve in the direction sought with a large enough effect; inconclusive = small, poorly fitted or top-dose-only effect, or another doubt; inactive = no such curve, though single readings can be large; an effect the other way counts as inactive or inconclusive. Unless noted, % is set by controls: 0 for no effect and ±100 for the full control effect.

SMILES | HT1080 IDH1KD tx | TDP1 cell CPT | IL1B secr inh | TDP1 cell noCPT | HT1080NT lethal
CC(=O)c1ccc(N2CCN(S(=O)(=O)c3c(C)[nH]c(C)c3C(=O)N3CCCCC3)CC2)cc1 | 2% | -10% | -15 | -2% | -2%
O=c1c2ccccc2nnn1CSc1nnc(C2COc3ccccc3O2)n1-c1ccccc1 (configuration not stated) | -15% | 21µM* | 13 | ? | -16%
CC(C)C[C@@H](C(=O)NCc1ccco1)N1C(=O)N2CCc3c([nH]c4ccccc34)[C@@]2(C)C1=O | -22% | ? | -1 | 5.2µM* | -15%
O=C(CCSc1ccc(Br)cc1)Nc1cccnc1 | -3% | 14% | 37 | 23µM* | -19%
Cc1ccc2c(Sc3ccccc3)c(C(=O)NCc3ccccc3F)[nH]c2c1 | nt | 9.2µM* | nt | ? | nt
COc1ccc(C(=O)c2sc(Nc3ccccc3)nc2C)cc1 | ? | ? | -70* | ? | -18%
COc1cc(C(=O)N2CCN(c3ccccc3)CC2)c2ccccc2n1 | 0.52µM* | 0.92µM* | 78 | 0.73µM* | ?
O=C(CCc1nc(-c2ccccc2F)no1)Nc1cccc(C(F)(F)F)c1 | nt | 18µM* | nt | 15µM* | nt
CCOC(=O)c1cccc(NC(=O)CCc2nc(-c3ccccc3F)no2)c1 | -2% | 23µM* | 7 | ? | -20%
COc1ccc(Nc2nc(-c3ccc(OC)cc3)cs2)cc1 | -3% | -3% | ? | -14% | -11%
COc1ccc(-c2c3c(nc4sc(C(=O)Nc5cc(C)on5)c(N)c24)CCC3)cc1 | ? | -21% | -88* | ? | 20%
CC(C)c1onc(C(=O)Nc2cccc(O)c2)c1[N+](=O)[O-] | 2% | -20% | -12 | -6% | 16%
Cc1ccc(-n2ncc(C(=O)N3CCC(c4ccccc4)C3)c2C2CCN(C(=O)OC(C)(C)C)CC2)cc1 (configuration not stated) | nt | 15µM* | nt | 23µM* | nt
C=CCOC(=O)C1=C[C@@H](c2coc3ccccc3c2=O)C[C@@H](OCc2ccc(CO)cc2)O1 | -1% | ? | -12 | ? | 2%
COc1ccc(CCNC(=O)CSc2nnc(-c3ccccc3)c3ccccc23)cc1OC | 7% | 16µM* | 0 | ? | 9%
C=CCNc1ncnc2c1ncn2[C@H]1CN(Cc2ccco2)C[C@@H](CO)O1 | 9% | -12% | 0 | -3% | ?
O=S(=O)(Nc1ccc2c(c1)OCCO2)c1ccc(F)c(F)c1 | -7% | -19% | 14 | ? | 2%
O=C1c2ccccc2C(=O)C1Cc1cccc2ccccc12 | 4% | 14µM* | 15 | -27% | ?
CCC(NC(=O)C(C)NC)C(=O)N1CCCC1C(=O)NC1CCCc2ccccc21 (configuration not stated) | -16% | 20% | -14 | 2% | -3%
CCCCCn1c(=NC(=O)c2cccnc2)c(C#N)cc2c(=O)n3cccc(C)c3nc21 | 0% | ? | 21 | ? | 7%
Cc1ccc([C@H]2C[C@@H](O)[C@H](n3cc(C4CC4)nn3)CN2Cc2cccs2)cc1 | 6% | ? | 6 | ? | 15%
COc1ccc(-c2nnn(CC(=O)N(Cc3ccco3)C(C(=O)NCC3CCCO3)c3ccco3)n2)cc1 (configuration not stated) | -15% | ? | -23 | ? | 4%
CC(NC(=O)C1CCN(CCOc2ccc(Cl)cc2)CC1)c1cccc2ccccc12 (configuration not stated) | ? | 16µM* | ? | ? | ?
CN(C(=O)COC(=O)C1=COCCO1)c1c(N)n(Cc2ccccc2)c(=O)[nH]c1=O | 18% | 6% | 11 | 6% | 26%
Brc1ccc(Nc2nc(-c3cccnc3)cs2)cc1 | -26% | 7% | 51 | -17% | -18%
SMILES | HT1080 IDH1KD tx | TDP1 cell CPT | IL1B secr inh | TDP1 cell noCPT | HT1080NT lethal
COc1ccc(-c2[nH]ncc2CN(CC2CCC(=O)N2)C(C)C)cc1F (configuration not stated) | 6% | ? | 3 | ? | 1%
COc1ccc(OCCCC(=O)OCC(=O)Nc2nnc(-c3ccccc3)o2)cc1 | -2% | -14% | 0 | ? | -2%[9.24 µM]
Cc1ccc(CN2C(=O)C(F)(F)Oc3ccc(C)cc32)cc1 | 0% | -6% | 36 | -2% | 5%
O=C(CNC(=O)c1cccc(OC(F)F)c1)OCc1cc(=O)n2cc(Br)ccc2n1 | 3% | 4% | 12 | -2% | 6%
C/C(CC(=O)Nc1ccc(C)c(Cl)c1)=N\NC(=O)c1ccco1 | -16% | -13% | -10 | -24% | -3%
CCOC(=O)N1CCN(Cc2ccc3c(c2)CN(C(=O)c2cc(-c4ccccc4)on2)CCO3)CC1 | nt | -6%[9.04 µM] | nt | 21µM* | nt
COc1ccc(NC(=O)C2Cc3c(-c4ccco4)ccnc3O2)cc1OC (configuration not stated) | -23% | 23µM* | -2 | ? | -4%
COc1ccc(CNC(=O)c2cc3c(=O)[nH]c4ccccc4c3n2C)cc1 | 11% | ? | 46 | -6% | -14%
CNC(=O)C(=O)NCCN1CCN(S(=O)(=O)c2ccc3ccccc3c2)CC1 | 5% | 4% | 0 | -2% | -1%
CCOc1ccc(NC(=O)c2ccc3c(c2)OCCO3)cc1S(=O)(=O)N(CC)CC | -13% | ? | 22 | ? | 0%
Cc1ccc(S(=O)(=O)/N=C(/Nc2ccc([N+](=O)[O-])cc2[N+](=O)[O-])c2ccccc2)cc1 | 0% | ? | -67* | ? | -17%
COc1ccccc1CN1CCC(CNC(=O)c2cnn(-c3ccc(Cl)cc3)c2C2CCN(C(=O)OC(C)(C)C)CC2)CC1 | nt | 3.7µM* | nt | 5.2µM* | nt
CCOC(=O)C1(CCOc2ccccc2)CCN(Cc2cccc(OCCO)c2)CC1 | -10% | ? | -15 | ? | 1%
COC(=O)c1sc(=S)sc1C(=O)OC | 32µM* | 29µM* | -12 | ? | ?
COCCn1c(SCC(=O)NC(=O)NC2CCCCC2)nc2ccccc2c1=O | -1% | ? | -5 | 15µM* | -3%[9.24 µM]
COc1ccc(C(NC(=O)C(C)C)c2c(O)ccc3ccccc23)cc1OC (configuration not stated) | 0% | 5% | -4 | 2% | 0%
Fc1ccc(Cn2cnc3ccccc32)cc1 | -11% | -28% | -14 | -34% | -11%
O=S1(=O)CCOCCN1Cc1ccccc1 | 18% | -2% | 25 | -19% | 8%
